# Measurements: PubChem BioAssay (NCI)
# The panel holds about 83,000 compounds, 20% with a hit somewhere; the sample as a whole holds those more often.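 Percent growth is the endpoint: 0 to 100 indicates growth inhibition (40 means 60% inhibition), 0 means no net growth, and negative values indicate cell death.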 Values without a mark were called inactive. Active and inactive are the calls of the source. The calls were made as follows: active = growth percent below 10; inactive = the rest.
# Tested on: HL-60(TB) leukemia
# Assay: NCI-60 one-dose screen, 48 h (100 = growth as untreated, 0 = no growth, -100 = all killed)
# Details: 10 µM unless noted
row,Structure (SMILES),growth
1,C[C@@H]1CN(Cc2ccc(/C=C/c3n[nH]c4ccc5nc(-c6cn[nH]c6C(F)(F)F)c6c(c5c34)CCCC6)cc2)C[C@H](C)O1,46.7%
2,Cc1c(Cl)c(C)c(Cc2c(C)c(Cl)c(C)c(Cl)c2O)c(O)c1Cl,10.3%
3,Nc1nccc(=S)[nH]1,79.9%
4,COc1cc(/C=C2\CCCC3=C2N=C2SC=NN2C3c2cc(OC)c(OC)c(OC)c2)cc(OC)c1OC (configuration not stated),-1.19% (active)
5,CCCCCCCCCCCC(=O)OC(C)C(=O)NCCCC (configuration not stated),99.4%
6,COc1cc(C2CC(=O)Nc3c2cnn3C)cc(OC)c1OC (configuration not stated),97.6%
7,Brc1ccc(Nc2nc(Nc3cnc4ccccc4c3)c3[nH]cnc3n2)cc1,92.9%
8,CCN(CC)CCSCCCNc1c2ccc(Cl)cc2nc2ccc(OC)cc12,-35.4% (active)
9,CC(=O)Nc1ccc2c(c1)C(N1CC3CCC(CC3)C1)c1ccccc1-2 (configuration not stated),52.3%
10,CCCCSCC(=O)c1ccccc1,63.4%
11,Cc1cccc(Cl)c1NC(=O)c1cnc(Nc2cc(N3CCOCC3)cc(N3CCOCC3)c2)s1,45.3%
12,Cc1cccc(CC(=O)c2ccccc2)n1,86.9%
13,NC(=S)N/N=C(/c1cccs1)C1CC1,79.9%
14,Cc1c(CN)cc(-c2ccc(Cl)cc2)n1-c1ccccc1,86.9%
15,CN(C)CCCNC(=O)c1cncnc1Nc1ccc2c(ccn2Cc2cccc(F)c2)c1,93.3%
16,COc1cccc(/C=C2\Oc3cc(OCCN4CCCC4)ccc3C2=O)c1,99.6%
17,O=c1cc(N2CCOCC2)oc2c(-c3ccc4c(c3)OCCO4)csc12,4.41% (active)
18,COc1ccc(-c2nn(-c3cccc(NC(=O)Nc4cc(C(F)(F)F)cc(C(F)(F)F)c4)c3)cc2-c2ccncc2)cc1Cl,-25.4% (active)
19,COc1cc(/C=C/C(=O)c2c(C)oc3nc[nH]c(=O)c23)ccc1O,117%
20,CN(C)c1ccc(N=Cc2ccc(N3CCOCC3)cc2)cc1,16.6%
21,Cn1cc(-c2nonc2-c2c[nH]c3ccccc23)c2cccnc21,4.76% (active)
22,CCOC(=O)c1c(C)nc2c(c1N)CC(=O)N2Cc1ccc(F)cc1,83.5%
23,CSc1nc(Nc2cccc(NC(=O)CCl)c2)c(C#N)c(-c2cccc([N+](=O)[O-])c2)n1,30.3%
24,COc1cc2ncnc(Oc3ccc(NC(=O)Nc4ccc(CN5CCOCC5)c(C(F)(F)F)c4)c4ccccc34)c2cc1OC,-23% (active)
25,Cc1c(C(=O)OCCCCOC(=O)c2c(C)n(C)c3scc[n+]23)[n+]2ccsc2n1C,87.1%
26,Cc1ccc(O)c(C(=O)c2ccccc2)c1,73.1%
27,O=C(Nc1ccc(Nc2ccncc2)cc1)c1ccc(Nc2ccnc3ccc([N+](=O)[O-])cc23)cc1,79.9%
